APOBEC3A inh = human APOBEC3A DNA deaminase inhibition. recombinant A3A, FAM/TAMRA ssDNA deamination fluorescence. inhibition, % at 20 µM. P31941. AID 493011. actives 0.41% (n = 330,000);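 active = at least 40% inhibition at 20 µM here, with at most 30% in a related deaminase screen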;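 also: plate controls were A3A with DMSO for no effect and wells lacking A3A enzyme for full effect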
Target sequence (P31941 whole entry, looked up): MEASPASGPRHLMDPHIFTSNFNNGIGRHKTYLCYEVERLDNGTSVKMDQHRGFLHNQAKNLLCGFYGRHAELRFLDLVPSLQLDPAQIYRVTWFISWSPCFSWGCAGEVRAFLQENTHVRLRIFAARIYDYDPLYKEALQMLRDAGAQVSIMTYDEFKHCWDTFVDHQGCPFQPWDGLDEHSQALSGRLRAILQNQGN
AHR act = activates the human aryl hydrocarbon receptor | P35869 | AHR-responsive luciferase reporter cells, luminescence | activation, % at 5 µM | actives 2.5% (n = 320,000) | AID 2796; in the data active = activation above about 47%;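 also: 0% = vehicle wells and 100% = reference agonist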
NTR1 agonist = activates human neurotensin receptor 1; P30989; NTR1-U2OS beta-arrestin-GFP spot imaging, agonist mode; activation, % at 20 µM; actives 0.17% (n = 330,000); AID 493036;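 active = activation at or above 40% of the spot to cytoplasm intensity ratio, with at least 20 cells analyzed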;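 also: 0% = DMSO without peptide and 100% = 100 nM NTR1 peptide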
Target sequence (P30989 whole entry, looked up): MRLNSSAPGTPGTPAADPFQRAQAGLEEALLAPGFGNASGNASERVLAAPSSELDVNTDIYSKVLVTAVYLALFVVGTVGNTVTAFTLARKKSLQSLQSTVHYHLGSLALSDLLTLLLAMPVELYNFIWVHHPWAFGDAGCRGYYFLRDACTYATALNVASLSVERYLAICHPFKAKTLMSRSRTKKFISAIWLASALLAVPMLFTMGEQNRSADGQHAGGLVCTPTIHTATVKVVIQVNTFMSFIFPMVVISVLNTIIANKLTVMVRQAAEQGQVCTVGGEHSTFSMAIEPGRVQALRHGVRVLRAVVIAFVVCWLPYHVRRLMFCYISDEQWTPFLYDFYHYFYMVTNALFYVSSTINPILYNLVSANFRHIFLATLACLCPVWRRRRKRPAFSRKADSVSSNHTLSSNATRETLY
A3G deaminase = APOBEC3G (human) deaminase inhibition; Q9HC16; inhibition, % at 20 µM; actives 0.28% (n = 330,000); recombinant A3G, ssDNA deamination FAM/TAMRA fluorescence;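 active = inhibition of at least 40% at 20 µM, with no more than 30% in the related APOBEC3A deaminase screen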;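 also: plate controls were DMSO wells with A3G for no effect and wells lacking A3G enzyme for full effect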
AHR act cf = human AHR activation, confirmation; activation, % at 9 µM; shares compounds with AHR act; human cells, AHR-responsive luciferase reporter, luminescence; AID 2845; actives 87% (n = 2,300); in the data active = activation above about 49%;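 also: HepG2 hepatoma cells carrying a DRE-driven firefly luciferase reporter; 0% = vehicle wells and 100% = reference agonist wells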
PXR counter = PXR activation, counter-screen for AHR activators; shares compounds with AHR act; cell-based PXR reporter, luciferase luminescence; activation, % at 11.6 µM; actives 88% (n = 2,300); AID 434939; in the data active = activation above about 11%;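 also: human hepatoma DPX-2 cells expressing full-length human PXR; 0% = DMSO and 100% = reference agonist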
Numbers without * were called inactive; nt = not tested or not shown. Sampled rows, rich in hits. Any-hit rate of the full collection: about 3.2%.

SMILES | APOBEC3A inh | AHR act | NTR1 agonist | A3G deaminase | AHR act cf | PXR counter
O=C(NCc1ccccc1)C1Nc2ccc(OC(F)(F)F)cc2C2C=CCC12 (configuration not stated) | 0.7 | 7.9 | 2.3 | -1.4 | nt | nt
COc1ccc(CCN2CC(C(=O)NCCc3ccccc3C)CCC2=O)cc1 (configuration not stated) | -1.2 | 0.5 | 1.1 | -4.2 | nt | nt
C=CCn1c(SCCC)nc2sc3c(c2c1=O)CCc1ccccc1-3 | -3.9 | 28.4 | 4.1 | -5.4 | nt | nt
O=C(CSc1nc2ccccc2o1)N1N=C(c2cccs2)CC1c1ccc(F)cc1 (configuration not stated) | -3.0 | 13.8 | 1.5 | -3.1 | nt | nt
COc1ccc(-n2c(SCC(=O)N/N=C(\C)c3cccnc3)nc3ccccc3c2=O)cc1 | -5.5 | 1.5 | -0.3 | -6.6 | nt | nt
COc1cccc(N2CCN(S(=O)(=O)c3c(C)[nH]c(C)c3C(=O)N3CCCC3)CC2)c1 | -3.6 | 19.4 | -0.3 | 0.3 | nt | nt
O=[N+]([O-])c1ccc(Oc2ccc(S(=O)(=O)N3CCOCC3)cn2)cc1 | -0.3 | 1.5 | -0.3 | -8.6 | nt | nt
Cc1ccc(C(=O)NN2C(=O)C3C(C2=O)C2C=CC3C23CC3)cc1 (configuration not stated) | -3.4 | 1.0 | 2.0 | 1.4 | nt | nt
CC(=O)Nc1ccc(OC(=O)c2ccc(Br)c([N+](=O)[O-])c2)cc1 | -1.3 | -0.3 | 3.0 | -4.9 | nt | nt
COc1cccc(CN2CCCC(C(=O)Nc3ccc(-c4cscn4)cc3)C2)c1 (configuration not stated) | -0.8 | nt | -0.8 | -4.2 | nt | nt
C=CCc1c(NCCO)nc(C)[nH]c1=O | -3.7 | -0.5 | -0.2 | -3.9 | nt | nt
COc1cc(/C=N/NC(=O)c2cccc(NC(=O)c3ccccc3)c2)ccc1O | -1.8 | 99.5* | 1.5 | -8.0 | 88.3* | nt
COC(=O)c1cc(C)[nH]c2c(C)cc3nc4ccccc4c3c12 | -0.2 | 95.1* | 20.4 | -5.5 | 99.7* | 156.4*
CC/C(=N/Nc1ccc(Cl)cc1)c1cnnc(SC)n1 | -0.9 | 98.0* | 1.4 | 18.5 | 93.6* | 11.7*
Cc1ccc(NC(=O)c2[nH]cnc2C(=O)NN)cc1 | 2.0 | 79.3* | 0.0 | 21.3 | 82.2* | 16.1*
CCOc1ccc(-c2nc(N)nc(C)c2-c2ccc(Cl)cc2)c(O)c1 | 1.7 | 89.9* | 16.2 | 0.8 | 78.7* | 39.1*
CC(=O)Nc1c(C(=O)Nc2ccc3c(c2)OCO3)oc2ccccc12 | -3.8 | 113.1* | 0.3 | -2.4 | 146.7* | 35.1*
CC(C)CC(=O)N1CCN(C(=O)c2ccc(-c3ccccc3)cc2)CC1 | -2.8 | 0.3 | 0.5 | -3.8 | nt | nt
COc1ccc(C(=O)OCCc2ccc(O)cc2)cc1 | -0.4 | -2.5 | -0.5 | -1.9 | nt | nt
Cc1ccc(C)c(OCCC(=O)OCC(=O)Nc2cc(S(=O)(=O)N3CCCCC3)ccc2C)c1 | -1.6 | 0.5 | 0.3 | -6.0 | nt | nt
c1cc(CSc2nnc(-c3ccc4c(c3)OCO4)o2)ccn1 | -1.9 | 87.5* | 0.1 | -1.2 | 52.4* | 24.1*
CCn1nnc2cc(C(=O)Nc3cccc(S(=O)(=O)N(C)C)c3)ccc21 | 3.4 | -0.8 | -0.4 | -2.6 | nt | nt
CC(C)(C)NC(=S)N/N=C/c1c(Cl)cccc1Cl | -2.2 | 103.2* | 3.8 | -3.0 | 4.8 | 131.0*
O=C(Nc1cc(Cl)ccc1Cl)c1ccc(-c2ccccc2)cc1 | 6.1 | 87.4* | 2.7 | -0.4 | 90.3* | 28.7*
COc1ccc(/C=N/NC(=O)COc2ccc(Cl)cc2Cl)cc1Cn1nc(C)cc1C | 2.6 | 8.5 | -0.2 | -5.7 | nt | nt
SMILES | APOBEC3A inh | AHR act | NTR1 agonist | A3G deaminase | AHR act cf | PXR counter
COc1cccc(N2C(=O)C3CCCN3C2=S)c1 (configuration not stated) | -0.7 | 1.6 | 1.7 | -4.4 | nt | nt
CSc1sc(C(=O)NN)c2c1C(O)CCC2 (configuration not stated) | -1.3 | 80.1* | -1.1 | -9.6 | 10.8 | 3.9
COc1cccc(CN2CCNC(=O)C2CC(=O)NCCCC2CCCC2)c1OC (configuration not stated) | 1.5 | 4.8 | 0.7 | -5.7 | nt | nt
CCOc1ncccc1C(=O)Nc1ccc2nc(C)sc2c1 | -3.0 | 10.0 | 1.1 | -11.8 | nt | nt
c1ccc(-c2csc(=Nc3cccnc3)n2CC2CCCO2)cc1 (configuration not stated) | -2.8 | 80.4* | 2.6 | -3.3 | 55.4* | 96.9*
CC(/C=C/c1ccccc1)=N\Nc1nc(C)cc(C)n1 | -0.8 | 89.4* | 0.6 | -3.6 | 39.4 | 27.6*
Fc1ccc2nc(Nc3nc4c(F)cc(F)cc4s3)sc2c1 | nt | 31.0 | nt | nt | nt | nt
Fc1ccc2nc(Nc3nc4cc5c(cc4s3)OCO5)sc2c1 | -2.2 | 119.3* | 4.7 | -7.7 | 80.0* | 19.2*
Cc1ccc(-c2nc(SC(C)C(=O)N3CCOCC3)n[nH]2)cc1 (configuration not stated) | 0.0 | 19.7 | -0.6 | -6.6 | nt | nt
CSCc1c(C(=O)Nc2ccc3c(c2)OCO3)oc2ccccc12 | -0.5 | 91.5* | -0.9 | -9.6 | 109.2* | 44.5*
O=C(CSCC(=O)Nc1nc(-c2ccc3c(c2)OCO3)cs1)Nc1nccs1 | 3.5 | 100.1* | 9.6 | 6.2 | 62.7* | 27.1*
O=C(Nc1ccc(Nc2ccccc2)cc1)c1ccc(Cl)cc1[N+](=O)[O-] | -1.9 | 0.2 | 5.9 | -10.2 | nt | nt
Cc1ccccc1Nc1n[nH]c(C)c1[N+](=O)[O-] | -2.0 | 80.1* | 3.1 | -9.2 | 106.5* | 22.2*
Cc1ccc(/C(O)=C2/C(=O)C(=O)N(CC(=O)O)C2c2ccc([N+](=O)[O-])cc2)cc1 (configuration not stated) | -9.5 | -2.2 | 0.5 | -6.0 | nt | nt
COC(=O)c1c(N(S(C)(=O)=O)S(C)(=O)=O)sc2c1CCN(c1ncc(C(F)(F)F)cc1Cl)C2 | -5.5 | 5.1 | 0.0 | -5.9 | nt | nt
CC1(C)CC(=O)C=C(NCCN2CCN(C(=S)NC3CCCCC3)CC2)C1 | -1.1 | 0.0 | 0.4 | -2.7 | nt | nt
CCCc1cc(=O)oc2cc(C)cc(OCC(=O)Nc3cccnc3)c12 | -0.2 | 116.1* | 0.6 | 0.6 | 82.3* | 25.8*
CCOc1ccc(NC(=O)CSc2nccn(-c3ccc4c(c3)OCCO4)c2=O)cc1 | -3.8 | 1.2 | 0.1 | -7.0 | nt | nt
COc1cccc(C2=CC(=O)C[C@H](c3ccc4c(c3)OCO4)C2)c1OC | -2.9 | 119.5* | -1.8 | -7.0 | 109.2* | 148.3*
Cc1cc(OCC(=O)Nc2cc(C(C)(C)C)on2)ccc1[N+](=O)[O-] | 1.2 | 1.1 | 2.6 | -3.2 | nt | nt
CSCCC(NS(=O)(=O)c1cccc(C(F)(F)F)c1)C(=O)Nc1ccccc1N1CCCC1 (configuration not stated) | -3.8 | -0.3 | 5.0 | -6.2 | nt | nt
O=C(NC(=S)NCCc1ccccn1)c1ccccc1 | -1.3 | 99.9* | -1.6 | 2.0 | 62.3* | 12.2*
O=C(O)C1Cc2c([nH]c3ccccc23)C(c2ccc3c(c2)OCO3)N1 (configuration not stated) | -1.9 | 90.5* | 0.2 | 1.1 | 72.6* | 12.3*
CCOC(=O)c1sc(Nc2nc3c(OC)cccc3s2)cc1C | 3.0 | 107.7* | 36.6 | -3.0 | 88.1* | 60.9*
N#CC1=C(N)Nc2nc3ccccc3n2C1c1ccc(Cl)cc1 (configuration not stated) | -1.4 | 98.8* | 6.1 | -11.1 | 68.7* | 48.9*
COCCCNC(=O)c1cccn2c(=O)c3cc4ccccc4cc3nc12 | -2.6 | 91.8* | -0.4 | -6.2 | 147.3* | 13.0*
O=C(Nc1ccc(Cl)cc1)c1ccc(Br)cc1F | -5.3 | 96.9* | 3.7 | -8.8 | 130.5* | 64.8*
CCOc1ccc(C(C(=O)NC(C)(C)C)N(CCOC)C(=O)CCC(=O)Nc2ccccn2)cc1 (configuration not stated) | 3.0 | -1.1 | -0.4 | -4.4 | nt | nt

Bioassay records deposited in PubChem by several laboratories.
